Read-out in assay [1]: TIMP metallopeptidase inhibitor 1 (TIMP1), TIMP1 (gene 7076)
Briefly: BSK_hDFCGF_TIMP1: BioMAP Diversity Plus: hDFCGF Assay for TIMP metallopeptidase inhibitor 1 (TIMP1) Biomarker Activity (AID 2283062). Conditions: primary human foreskin fibroblasts; actives raise or lower the signal. In a few lines: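 Primary human foreskin fibroblasts in the hDFCGF system were dosed with compound for 24 h, then TIMP-1 was measured by ELISA. Activity was fitted bidirectionally relative to DMSO control; parallel SRB staining assessed cytotoxicity.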

Read-out in assay [2]: Monokine induced gamma interferon (MIG), CXCL9 (gene 4283)
Kind of assay: BSK_hDFCGF_MIG: BioMAP Diversity Plus: hDFCGF Assay for Monokine induced gamma interferon (MIG) Biomarker Activity (AID 2283063). Conditions: primary human foreskin fibroblasts; actives raise or lower the signal. In a few lines:
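ELISA read-out of MIG from primary human dermal fibroblasts 24 h post-dosing. Gain or loss of signal fitted bidirectionally, DMSO as baseline.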

Read-out in assay [3]: Matrix Metallopeptidase 1 (MMP1), MMP1 (gene 4312)
Kind of assay: BSK_hDFCGF_MMP1: BioMAP Diversity Plus: hDFCGF Assay for Matrix Metallopeptidase 1 (MMP1) Biomarker Activity (AID 2283064). Conditions: primary human foreskin fibroblasts; actives raise or lower the signal. In outline:
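ELISA read-out of MMP1 from human foreskin fibroblasts (primary skin cells), 24 h post-dose. Gain or loss of signal was fitted bidirectionally versus DMSO negative control; cytotoxicity was checked by SRB in parallel cultures.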

Read-out in assay [4]: Vascular cell adhesion molecule 1 (VCAM1), VCAM1 (gene 7412)
Briefly: BSK_hDFCGF_VCAM1: BioMAP Diversity Plus: hDFCGF Assay for Vascular cell adhesion molecule 1 (VCAM1) Biomarker Activity (AID 2283065).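 On AC50: VCAM-1 protein level quantified by ELISA after 24 h chemical exposure.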 Conditions: primary human foreskin fibroblasts; actives raise or lower the signal. In outline: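 Primary human foreskin fibroblasts (hDFCGF system) were dosed with chemical and VCAM-1 was measured by ELISA 24 h later. Bidirectional curve fitting used DMSO as negative control and activity baseline.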

Read-out in assay [5]: Plasminogen activator inhibitor-1 (PAI1), SERPINE1 (gene 5054)
Kind of assay: BSK_hDFCGF_PAI1: BioMAP Diversity Plus: hDFCGF Assay for Plasminogen activator inhibitor-1 (PAI1) Biomarker Activity (AID 2283066). Conditions: primary human foreskin fibroblasts; actives raise or lower the signal. In outline: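 PAI-1 levels in human dermal foreskin fibroblasts were quantified by ELISA 24 h after dosing, with gain or loss analysed against DMSO. Overt cytotoxicity was checked by sulforhodamine B total-protein staining in parallel cultures.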

Read-out in assay [6]: Intercellular Adhesion Molecule 1 (ICAM1), ICAM1 (gene 3383)
Kind of assay: BSK_KF3CT_ICAM1: BioMAP Diversity Plus: KF3CT Assay for Intercellular Adhesion Molecule 1 (ICAM1) Biomarker Activity (AID 2283067). Conditions: primary human keratinocytes with fibroblasts; actives raise or lower the signal. In a few lines: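 Human keratinocyte plus foreskin fibroblast primary co-culture was exposed to chemical for 24 h. ICAM-1 was then quantified by ELISA, and the data were fit bidirectionally against DMSO as the negative control and baseline.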

Read-out in assay [7]: Interferon-gamma inducible Protein 10 (IP10), CXCL10 (gene 3627)
Kind of assay: BSK_KF3CT_IP10: BioMAP Diversity Plus: KF3CT Assay for Interferon-gamma inducible Protein 10 (IP10) Biomarker Activity (AID 2283068). Conditions: primary human keratinocytes with fibroblasts; actives raise or lower the signal. In a few lines:
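In a primary skin co-culture of keratinocytes and fibroblasts, IP-10 is quantified by ELISA at 24 h after dosing. SRB staining of parallel wells monitors overt toxicity. Curves are fitted both directions against DMSO.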

Assay [8] can be described thus: BSK_KF3CT_SRB: Viability Assessment in the BioMAP Diversity Plus: KF3CT Assay (AID 2283069).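 Further: read 24 h after compound addition.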 Conditions: primary human keratinocytes with fibroblasts. In a few lines:
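SRB read-out at 560 nm (0.1% stain, TCA-fixed cells) gauges overt cytotoxicity in a human skin keratinocyte–fibroblast co-culture 24 h post-dosing. Signal change was fitted bidirectionally relative to DMSO control.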

Read-out in assay [9]: Interleukin-1 alpha (IL1a), IL1A (gene 3552)
Briefly: BSK_KF3CT_IL1a: BioMAP Diversity Plus: KF3CT Assay for Interleukin-1 alpha (IL1a) Biomarker Activity (AID 2283070). Conditions: primary human keratinocytes with fibroblasts; actives raise or lower the signal. In a few lines:
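Primary skin co-culture (keratinocytes, foreskin fibroblasts), 24 h exposure; ELISA for IL-1a; bidirectional curve fit vs DMSO.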

Read-out in assay [10]: TIMP metallopeptidase inhibitor 2 (TIMP2), TIMP2 (gene 7077)
Briefly: BSK_KF3CT_TIMP2: BioMAP Diversity Plus: KF3CT Assay for TIMP metallopeptidase inhibitor 2 (TIMP2) Biomarker Activity (AID 2283071). Conditions: primary human keratinocytes with fibroblasts; actives raise or lower the signal. In a few lines:
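TIMP-2 measured by ELISA at 24 h in human keratinocyte/fibroblast primary co-cultures exposed to chemicals. Both increases and decreases were fitted against DMSO. Parallel cultures were stained with SRB for total protein as an overt-cytotoxicity check.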

Read-out in assay [11]: Transforming growth factor beta 1 (TGFb1), TGFB1 (gene 7040)
Kind of assay: BSK_KF3CT_TGFb1: BioMAP Diversity Plus: KF3CT Assay for Transforming growth factor beta 1 (TGFb1) Biomarker Activity (AID 2283072). Conditions: primary human keratinocytes with fibroblasts; actives raise or lower the signal. In outline: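 ELISA quantifies TGF-b1 at 24 h post-dose in a primary human skin co-culture of keratinocytes and fibroblasts, with gain or loss judged against DMSO. Parallel SRB total-protein staining flags overt cytotoxicity.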

Read-out in assay [12]: C-C motif chemokine 2 (Homo sapiens) (UniProt P13500)
Kind of assay: BSK_KF3CT_MCP1: BioMAP Diversity Plus: KF3CT Assay for Monocyte Chemoattractant Protein 1 (MCP1/CCL2) Biomarker Activity (AID 2283073). Conditions: primary human keratinocytes with fibroblasts; actives raise or lower the signal. In outline:
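Human keratinocyte plus foreskin fibroblast primary co-culture exposed to chemical for 24 h. MCP-1 levels measured by ELISA. Bidirectional curve fitting relative to DMSO negative control as baseline.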

Read-out in assay [13]: Matrix Metallopeptidase 9 (MMP9), MMP9 (gene 4318)
Kind of assay: BSK_KF3CT_MMP9: BioMAP Diversity Plus: KF3CT Assay for Matrix Metallopeptidase 9 (MMP9) Biomarker Activity (AID 2283074). Conditions: primary human keratinocytes with fibroblasts; actives raise or lower the signal. In outline: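 ELISA read-out of MMP-9 at 24 h post-dosing in a co-culture of human skin keratinocytes and foreskin fibroblasts. Gain or loss of signal was fitted in both directions against DMSO.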

Read-out in assay [14]: urokinase plasminogen activator (uPA), PLAU (gene 5328)
Briefly: BSK_KF3CT_uPA: BioMAP Diversity Plus: KF3CT Assay for urokinase plasminogen activator (uPA) Biomarker Activity (AID 2283075). Conditions: primary human keratinocytes with fibroblasts; actives raise or lower the signal. In a few lines:
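Skin co-culture (keratinocytes + foreskin fibroblasts), human primary; 24 h post-dose; uPA by ELISA; gain/loss fit vs DMSO baseline.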

Read-out in assay [15]: CD40, CD40 (gene 958)
Kind of assay: BSK_LPS_CD40: BioMAP Diversity Plus: LPS Assay for CD40 Biomarker Activity (AID 2283076). Conditions: primary human HUVEC with PBMC; actives raise or lower the signal. In outline: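 Primary human umbilical vein endothelial cells co-cultured with peripheral blood mononuclear cells, LPS-stimulated, were dosed with chemical and read 24 h later. CD40 levels were measured by ELISA and fitted bidirectionally against DMSO as negative control and baseline.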

Read-out in assay [16]: E-selectin (Homo sapiens) (UniProt P16581)
Briefly: BSK_LPS_Eselectin: BioMAP Diversity Plus: LPS Assay for Eselectin Biomarker Activity (AID 2283077). Conditions: primary human HUVEC with PBMC; actives raise or lower the signal. In a few lines: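 Human umbilical vein endothelial cells co-cultured with peripheral blood mononuclear cells under LPS stimulation; E-selectin measured by ELISA 24 h after chemical dosing. Activity fitted bidirectionally against DMSO as negative control and baseline.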

Read-out in assay [17]: Interleukin-8 (IL8), CXCL8 (gene 3576)
Kind of assay: BSK_LPS_IL8: BioMAP Diversity Plus: LPS Assay for Interleukin-8 (IL8) Biomarker Activity (AID 2283078). Conditions: primary human HUVEC with PBMC; actives raise or lower the signal. In outline: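 Human umbilical vein endothelial cells co-cultured with PBMC were stimulated with LPS; IL-8 levels were measured by ELISA 24 h after chemical dosing. Activity was fitted bidirectionally against DMSO as negative control and baseline.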

Assay [18] in a line: BSK_LPS_SRB: Viability Assessment in the BioMAP Diversity Plus: LPS Assay (AID 2283079).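 Further: total protein by sulforhodamine B absorbance as a cytotoxicity measure; measured one day after compound addition.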 Conditions: primary human HUVEC with PBMC. In outline: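 Human umbilical vein endothelial cells co-cultured with PBMC (LPS system) were dosed for 24 h. Total protein was stained with 0.1% sulforhodamine B after 10% TCA fixation, read at 560 nm, and fitted bidirectionally against DMSO baseline.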

Read-out in assay [19]: Interleukin-1 alpha (IL1a), IL1A (gene 3552)
Kind of assay: BSK_LPS_IL1a: BioMAP Diversity Plus: LPS Assay for Interleukin-1 alpha (IL1a) Biomarker Activity (AID 2283080). Conditions: primary human HUVEC with PBMC; actives raise or lower the signal. In a few lines:
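Human umbilical vein endothelial cells co-cultured with peripheral blood mononuclear cells were LPS-stimulated and exposed to test chemicals for 24 h. IL-1 alpha was quantified by ELISA, with bidirectional curve fitting against DMSO as the negative control and baseline.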

Read-out in assay [20]: Monocyte Chemoattractant Protein-1 (MCP1), CCL2 (gene 6347)
Kind of assay: BSK_LPS_MCP1: BioMAP Diversity Plus: LPS Assay for Monocyte Chemoattractant Protein-1 (MCP1) Biomarker Activity (AID 2283081).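 On AC50: co-culture stimulated with LPS; secreted MCP-1 protein quantified by ELISA in culture supernatant.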 Conditions: primary human HUVEC with PBMC; actives raise or lower the signal. In a few lines: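 HUVEC plus PBMC co-culture (human primary cells, LPS system) exposed to test chemical for 24 h; MCP-1 measured by ELISA. Bidirectional curve fitting against DMSO baseline; parallel SRB total-protein staining flags overt cytotoxicity.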

Each structure is given as a SMILES string. Active and inactive are the calls of the source. How the source made its calls: active means hit-call score of the fitted dose curve at least 0.9, where 1 is the maximum; inactive means score below 0.9.

We go through 3 compounds from PubChem BioAssay (EPA / NIEHS).

Broadly, the AC50 is the concentration giving half of the maximal activity seen.

Chain of E-selectin (Homo sapiens) (P16581 whole entry, looked up): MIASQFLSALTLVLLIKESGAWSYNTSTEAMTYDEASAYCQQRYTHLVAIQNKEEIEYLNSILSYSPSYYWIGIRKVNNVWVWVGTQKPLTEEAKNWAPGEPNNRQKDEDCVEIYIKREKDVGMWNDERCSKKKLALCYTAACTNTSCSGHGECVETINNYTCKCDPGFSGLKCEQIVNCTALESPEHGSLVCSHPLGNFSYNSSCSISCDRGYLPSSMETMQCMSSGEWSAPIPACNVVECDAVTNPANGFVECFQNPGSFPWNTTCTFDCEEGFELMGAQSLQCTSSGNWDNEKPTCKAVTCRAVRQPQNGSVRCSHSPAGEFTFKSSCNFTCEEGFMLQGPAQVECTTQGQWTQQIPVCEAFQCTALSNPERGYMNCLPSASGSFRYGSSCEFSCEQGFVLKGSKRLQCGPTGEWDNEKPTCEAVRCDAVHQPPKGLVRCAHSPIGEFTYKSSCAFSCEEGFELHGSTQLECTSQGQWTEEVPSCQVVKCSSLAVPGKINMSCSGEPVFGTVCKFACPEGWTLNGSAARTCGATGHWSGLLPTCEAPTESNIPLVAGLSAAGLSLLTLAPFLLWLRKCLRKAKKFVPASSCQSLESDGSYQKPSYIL

`C1N2CN3CN1CN(C2)C3`: the outcome in assay [1], in assay [2], in [3], in assay [4], in [5] and in assay [6] was inactive. In addition, the outcome in assay [7], in assay [8], in assay [9], in assay [10], in assay [11] and in assay [12] was inactive. Besides, the result in assay [13], in [14], in assay [15], in [16], in [17] and in assay [18] was inactive. Moreover, the result in assay [19] and in [20] was inactive.
In the case of `O=C(OC[C@H]1O[C@@H](OC(=O)c2cc(O)c(O)c(OC(=O)c3cc(O)c(O)c(O)c3)c2)[C@H](OC(=O)c2cc(O)c(O)c(OC(=O)c3cc(O)c(O)c(O)c3)c2)[C@@H](OC(=O)c2cc(O)c(O)c(OC(=O)c3cc(O)c(O)c(O)c3)c2)[C@@H]1OC(=O)c1cc(O)c(O)c(OC(=O)c2cc(O)c(O)c(O)c2)c1)c1cc(O)c(O)c(OC(=O)c2cc(O)c(O)c(O)c2)c1`, the outcome in assay [1], in assay [12], in assay [15], in assay [16], in assay [17] and in [19] was inactive. For the same compound, the AC50 is 2.12 µM (active) in [2]; 1.86 µM (active) in [3]; 3.31 µM (active) in assay [4]; 6.1 µM (active) in [5]; 4.39 µM (active) in [6]; 4.98 µM (active) in assay [7]. The AC50 in assay [9] was 6.1 µM (active); in [11], 3.09 µM (active); in [14], 1.08 µM (active); in [18], 10 µM (active); in assay [20], 11 µM (active).
With `CC[C@H](C)C(=O)O[C@H]1C[C@@H](C)C=C2C=C[C@H](C)[C@H](CC[C@@H]3C[C@@H](O)CC(=O)O3)[C@H]21`, the AC50 was 29.9 µM (active) in [1]; 36.3 µM (active) in assay [2]; 36.6 µM (active) in [3]; 29.8 µM (active) in [4]; 31.9 µM (active) in assay [5]; 33.6 µM (active) in [6]. Further, the AC50 in assay [9] was 33.5 µM (active); in assay [10], 33.8 µM (active); in assay [11], 33.3 µM (active); in [12] it was 32.5 µM (active); in assay [14], 32.5 µM (active); in [15], 13.8 µM (active). Besides, the half-maximal activity concentration (AC50) in [18] and in assay [19] was 3.95 µM (active) throughout. The outcome in assay [17] and in assay [20] was inactive.
